A selection: hits, their analogues and other compounds. The true share with any hit is near 0.97%.
RPL19A-GFP yeast = RPL19A-GFP expression modulators in yeast, primary screen, cell-based, S. cerevisiae, multiplex flow cytometry, MLPCN; S. cerevisiae RPL19A-GFP strain, 3 h; hits give low values; percent response vs DMSO, % at 10 µM; 0.3% of 330,000 active; AID 2025, 2009;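 active = percent response vs DMSO below 50%; inconclusive = fewer than 70 events counted for the yeast strain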;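 note: median channel GFP fluorescence of the barcoded RPL19A-GFP strain; ratio of sample median GFP to plate DMSO average so 100% = DMSO; lower means less RPL19A-GFP as with rapamycin TOR inhibition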
CIT2-GFP yeast = modulators of CIT2-GFP expression in yeast, primary screen, S. cerevisiae, GFP fusion, multiplex flow cytometry, MLPCN library; S. cerevisiae CIT2-GFP strain, 3 h; 100 means same as DMSO wells; GFP response vs DMSO, % at 10 µM; 0.065% of 320,000 active; AID 2029, 2009;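 active = GFP response relative to DMSO above a set limit, near the screen mean plus 3 SD, cut at about 150% in these data; inconclusive = Fewer than 70 cells measured for a yeast strain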;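 note: ratio of well median GFP fluorescence to mean of DMSO wells on the plate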
LAP4-GFP MLPCN = modulators of LAP4-GFP expression in yeast, primary screen, S. cerevisiae, multiplex flow cytometry, MLPCN library. 3 h; median GFP as percent of DMSO wells. GFP response vs DMSO, % at 10 µM. 0.34% of 320,000 active. AID 2023, 2009;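 active = GFP response vs DMSO above a set limit, about the screen mean plus 3 SD, cut at about 150% in these data; inconclusive = under 70 cell events counted for the yeast strain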
MEP2 TOR yeast = modulators of MEP2-GFP levels in yeast, primary screen, S. cerevisiae, multiplex flow cytometry, MLPCN library | GFP response vs DMSO, % at 10 µM | S. cerevisiae MEP2-GFP strain, 3 h; 100% = DMSO control level | 0.51% of 330,000 active;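 active = GFP response versus DMSO above a set limit, roughly screen mean plus 3 SD, cut at about 180% in these data; inconclusive = fewer than 70 cells counted for a yeast strain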;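 note: median GFP fluorescence of the barcode-gated MEP2-GFP cells per well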
JMJD2C inh = inhibitors of GASC-1 histone demethylase, primary screen, biochemical, fluorescence, DELFIA europium; Lysine-specific demethylase 4C (Homo sapiens), Q9H3R0; GST-JMJD2C(1-420) H3K9me3 demethylation; inhibition, % at 2.35 µM; 0.069% of 330,000 active;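 active = more than half of a compound's replicate wells show inhibition beyond 50%, single wells judged on their own value; inconclusive = some, but no more than half, of replicates pass 50% inhibition; inactive = no replicate passes 50% inhibition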;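 note: signal counts dimethyl H3K9 product captured on neutravidin plate; 0% = median of DMSO wells and 100% = 0.3 times that DMSO median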
Target sequence (Q9H3R0 1-420 limits assumed): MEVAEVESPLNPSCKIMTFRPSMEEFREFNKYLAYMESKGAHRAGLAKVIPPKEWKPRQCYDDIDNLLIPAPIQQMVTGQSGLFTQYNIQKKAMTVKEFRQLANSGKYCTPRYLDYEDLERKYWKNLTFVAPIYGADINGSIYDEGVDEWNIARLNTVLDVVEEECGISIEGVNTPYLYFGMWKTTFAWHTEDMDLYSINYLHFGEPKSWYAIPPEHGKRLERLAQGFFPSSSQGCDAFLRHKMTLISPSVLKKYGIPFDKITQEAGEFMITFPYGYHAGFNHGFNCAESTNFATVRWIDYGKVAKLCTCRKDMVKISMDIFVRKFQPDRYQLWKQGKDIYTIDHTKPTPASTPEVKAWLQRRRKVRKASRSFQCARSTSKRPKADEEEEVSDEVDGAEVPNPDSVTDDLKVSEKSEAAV
AGP1-GFP MLPCN = modulators of AGP1-GFP expression in yeast TOR pathway, primary screen, cell-based, multiplex flow cytometry, S. cerevisiae, MLPCN library; 3 h; GFP as percent of DMSO wells; AID 2066, 2009; GFP response vs DMSO, % at 10 µM; 0.02% of 320,000 active;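 active = GFP response relative to DMSO above a set limit, near screen average plus 3 SD, cut at about 150% in these data; inconclusive = fewer than 70 cells counted for the yeast strain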;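 note: median GFP channel fluorescence of the gated AGP1 strain per well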
The depositor's hits bear a star; ? = inconclusive; / = no result shown; [ ] = dose if it differs, or a comment.

SMILES	RPL19A-GFP yeast	CIT2-GFP yeast	LAP4-GFP MLPCN	MEP2 TOR yeast	JMJD2C inh	AGP1-GFP MLPCN
Cc1ccc(N(CC(=O)NCc2ccc(F)cc2)C(=O)CCC(=O)Nc2ccccn2)cc1C	45*[may fluoresce violet]	?	76	564*[may fluoresce violet]	0	?
O=c1c2ccccc2nc(-c2ccccc2)n1CCN1CCOCC1	93	105	163*	134	7	128
CCOCC(=O)Nc1nnc(SCCOC)s1	15*[may fluoresce violet]	?	107	294*[may fluoresce violet]	2	?
C[C@@H]1CCC2[C@](C)(CO)[C@@H](O)CC[C@]2(C)[C@@]12C[C@](CO)(CC(=O)O)CO2 (some centres undefined)	92	98	72	85	6	73
COC(=O)c1cc(S(=O)(=O)N2CCCC2=O)c(Cl)cc1Cl	96	109	97	105	6	97
COc1ccc(NC(=O)CN2CCc3ccccc3C2)c([N+](=O)[O-])c1	101	99	95	106	13	96
NS(=O)(=O)c1ccc(NC(=O)CN2C(=O)CCC2=O)cc1	46*[may fluoresce violet]	?	86	812*[may fluoresce violet]	4	25
N#Cc1c(N)n(CCNC(=O)c2ccc(Cl)cc2)c2nc3ccccc3nc12	102	104	99	93	-5	102
CCOC(=O)C1(CCCc2ccccc2)CCN(C(=O)c2cc(C)nn2CC)CC1	83	151*	137	615*	-6	129
COCCn1c(SCc2cccc(F)c2)nc2cc(C(=O)OC)ccc2c1=O	101	93	99	111	4	96
COc1cccc(/C=N/NC(=O)CC2C(=O)NN=C2C)c1O (centres undefined)	11*[may fluoresce violet]	?	?	?	-1	?
Cc1cc(C)n(C(=O)/C(C#N)=N\Nc2ccccc2[N+](=O)[O-])n1	94	90	183*	134	-10	105
O=C(COc1ccc([N+](=O)[O-])cc1)Nc1ccc2c(c1)nc1n2CCOC1	11*[may fluoresce violet]	?	48	203*[may fluoresce violet]	4	?
COc1ccc(C2=NOC(Cn3nc(-c4ccccc4)cc3C(=O)NCc3ccccc3OC)C2)cc1 (centres undefined)	107	100	108	100	/	105
CC1=C(C(=O)OC2CCCCC2)C(c2ccc(F)cc2)NC(=O)N1 (centres undefined)	102	101	93	103	-12	102
CC(C)(C)OC(=O)N1CCC(C(=O)Nc2ccc3c(c2)CCC3)CC1	99	96	98	99	1	96
Cc1cccc(-c2noc(CN(C)C(=O)c3ccco3)n2)c1	67	?	87	514*[may fluoresce violet]	-8	13
CCN1CCN(CCC2Oc3cc([N+](=O)[O-])ccc3NC2=O)CC1 (centres undefined)	57	?	94	375*[may fluoresce violet]	-13	?
Cc1ccc(C=C2C(Cl)=C(Cl)C(Cl)=C2Cl)cc1	97	86	155*	95	-4	88
Cc1onc(-c2ccccc2)c1C(=O)NNC(=S)NC(=O)c1ccc(Cl)cc1Cl	105	106	100	105	-27	104
N#Cc1ccccc1S(=O)(=O)N1CCC(C(=O)NCc2ccccc2CN2CCCC2)CC1	90	95	83	84	-8	91
O=C(NCC(c1ccco1)N1CCCC1)c1cc(S(=O)(=O)N2CCOCC2)ccc1Cl (centres undefined)	96	91	102	97	-5	99
Cc1ccc(S(=O)(=O)/C(=C\N(C)C)c2cnc(Cl)s2)cc1	99	102	102	102	17	104
CCOC(=O)C1CCCN(S(=O)(=O)c2cc3c4c(c2)CCC(=O)N4CCC3)C1 (centres undefined)	102	97	109	96	?	115
O=c1ccc(-c2ccccc2)nn1Cc1ccc(F)cc1	30*[may fluoresce violet]	?	92	860*[may fluoresce violet]	-10	19
SMILES	RPL19A-GFP yeast	CIT2-GFP yeast	LAP4-GFP MLPCN	MEP2 TOR yeast	JMJD2C inh	AGP1-GFP MLPCN
CCCCN(C(=O)c1cc(CC)c(C)s1)c1c(N)n(CCC)c(=O)[nH]c1=O	97	95	113	102	-4	102
Cc1cc(=O)[nH]c(-n2nc(C)cc2C)n1	100	92	173*	94	0	91
C#CCOCCOCCOCCNc1nc(N2CCN(C(=O)CCCCCCCCCCNC(=O)[C@@H](CCSC)n3cc(CCO)nn3)CC2)nc(N2CCN(C(=O)CCCCCCCCCCNC(=O)[C@H]([C@@H](C)CC)n3cc(CCCCN=C(N)N)nn3)CC2)n1	90	84	123	88	/	78
CCN(Cc1ccccc1)S(=O)(=O)c1ccc(C(=O)Nc2nnc(C)o2)cc1	94	92	188*	104	-4	101
O=C(CCl)c1ccc2c(c1)CCN2C(=O)C1CC1	103	82	159*	95	108	108
O=P(Cc1ccccc1O)(c1ccccc1)c1ccccc1	54	?	84	208*[may fluoresce violet]	11	?
O=C(NCc1ccccc1Cl)C1CCN(C(=O)c2ccco2)CC1	108	117	104	120	58*	104
CCN(c1cc(C)cc(C)c1)S(=O)(=O)c1nnc(NC(=O)C(C)(C)C)s1	97	?	74	647*[may fluoresce violet]	0	15
O=C(N=C1SC2CS(=O)(=O)CC2N1c1ccccc1)c1cccc([N+](=O)[O-])c1 (centres undefined)	98	96	101	107	-4	100
O=C1CSC(c2cn(-c3ccccc3)nc2-c2ccc3c(c2)OCCO3)N1CCN1CCOCC1 (centres undefined)	37*[may fluoresce violet]	?	95	351*[may fluoresce violet]	-11	28
O=C(CNC(=O)c1ccncc1)N/N=C/c1cccc([N+](=O)[O-])c1	122	170*	123	156	-2	106
Cc1cc(C)nc(NS(=O)(=O)c2ccc(N3C(=O)C4CC=C(Cl)CC4C3=O)cc2)n1 (centres undefined)	12*[may fluoresce violet]	?	?	?	/	?
COc1ccccc1/C=N\Nc1ccccc1[N+](=O)[O-]	39*[may fluoresce violet]	/	/	299*[may fluoresce violet]	1	/
COc1ccc(OC)c(CNC(=O)C2CCCN(S(=O)(=O)N3CCC(C)CC3)C2)c1 (centres undefined)	14*[may fluoresce violet]	?	74	152	3	?
COc1ccc(S(=O)(=O)Nc2cccc3c2O[C@H](CN(C)Cc2ccc(C(=O)O)cc2)[C@@H](C)CN([C@H](C)CO)C3=O)cc1	99	102	98	98	58*	103
COc1ccc(S(=O)(=O)NCCNC(=O)N2CCOCC2)cc1	97	173*[may fluoresce green]	114	114	1	125
COc1ccccc1NC(=O)NC(=O)c1ccccc1	104	106	100	112	-9	101

Bioassay records deposited in PubChem by several laboratories.
